Screening data (PubChem)
In the library only some 1.6% were active in any assay of this set; here they are far more common.
KCNQ2 block: blocks the rat KCNQ2 potassium channel | CHO-K1 KCNQ2, FluxOR thallium flux, 20 min; hits give low values | B-score at 10 µM | 1.1% of 310,000 active;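 active = fluorescence ratio B-score at most minus 3 library SDs, with starting brightness B-score within 2 library SDs, cut at about -5.5 in these data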
KCNQ2 pot: KCNQ2 (rat) channel potentiation; CHO-K1 KCNQ2, FluxOR thallium flux fluorescence; hits give high values; B-score at 10 µM; 0.54% of 310,000 active;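 active = fluorescence ratio B-score at least 3 SD of library B-scores, with initial fluorescence B-score within 3 of them, cut at about 5.3 in these data; same plate scores as AID 2156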;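 note: B-score of peak minus minimum over baseline fluorescence ratio after K+ and Tl+ stimulus; positive B-score means potentiation of KCNQ2 with more thallium influx and brighter signal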
Kir21 conf inh: confirmation of mouse Kir2.1 potassium channel inhibitors. 41% of 2,300 active. shares compounds with KCNQ2 pot. Tl flux remaining, % of negative control (hits give low values), % at 10 µM. Kir2.1-expressing cells, FluxOR thallium flux fluorescence; hits give low values;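 active = Primary-screen hit whose thallium flux fell at least 3 control SD below untreated wells in both duplicates, with normal baseline fluorescence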;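 note: 0% = blank wells without stimulus and 100% = stimulated no-compound controls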
HEK293 ctr: alters thallium flux in parental HEK293 cells, Kir2.1 counter-screen. shares compounds with KCNQ2 pot. FluxOR thallium flux fluorescence; 0% = unstimulated blank wells. FluxOR signal as % of negative control (100 = no effect), % at 10 µM. 19% of 2,300 active. AID 2105;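 active = dye signal at least 3 control SD above or below untreated wells in both duplicates, raw fluorescence within 3, either direction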;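 note: percent is based on the flux ratio of peak minus minimum fluorescence over baseline F0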
CHO-K1 Tl ctr: alters thallium flux in parental CHO-K1 cells, KCNQ2 counter-screen | FluxOR thallium flux fluorescence; zero = vehicle mean+3SD, 100% = vehicle-minus-blank window | 43% of 1,200 active | activity increase over 3SD of controls, % at 10 µM | shares compounds with KCNQ2 pot;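 active = signal rise of at least 3 SD above the untreated control mean, in both duplicate wells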;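 note: counter screen of KCNQ2 potentiator hits so any rise reflects channel-independent effects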
KCNQ1 pot spec: tests whether KCNQ2 potentiators also act on human KCNQ1; shares compounds with KCNQ2 pot; CHO KCNQ1 stable, FluxOR thallium flux fluorescence; beyond 3SD, as % of vehicle-control signal; activation over 3SD threshold, % at 10 µM; 28% of 1,200 active; AID 2283;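 active = fluorescence ratio rise of at least 3 SD of vehicle wells above their mean, in both replicate wells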;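 note: 0% = vehicle mean plus 3 SD and 100% = vehicle minus unstimulated blank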
Target sequence (P51787 whole entry, looked up): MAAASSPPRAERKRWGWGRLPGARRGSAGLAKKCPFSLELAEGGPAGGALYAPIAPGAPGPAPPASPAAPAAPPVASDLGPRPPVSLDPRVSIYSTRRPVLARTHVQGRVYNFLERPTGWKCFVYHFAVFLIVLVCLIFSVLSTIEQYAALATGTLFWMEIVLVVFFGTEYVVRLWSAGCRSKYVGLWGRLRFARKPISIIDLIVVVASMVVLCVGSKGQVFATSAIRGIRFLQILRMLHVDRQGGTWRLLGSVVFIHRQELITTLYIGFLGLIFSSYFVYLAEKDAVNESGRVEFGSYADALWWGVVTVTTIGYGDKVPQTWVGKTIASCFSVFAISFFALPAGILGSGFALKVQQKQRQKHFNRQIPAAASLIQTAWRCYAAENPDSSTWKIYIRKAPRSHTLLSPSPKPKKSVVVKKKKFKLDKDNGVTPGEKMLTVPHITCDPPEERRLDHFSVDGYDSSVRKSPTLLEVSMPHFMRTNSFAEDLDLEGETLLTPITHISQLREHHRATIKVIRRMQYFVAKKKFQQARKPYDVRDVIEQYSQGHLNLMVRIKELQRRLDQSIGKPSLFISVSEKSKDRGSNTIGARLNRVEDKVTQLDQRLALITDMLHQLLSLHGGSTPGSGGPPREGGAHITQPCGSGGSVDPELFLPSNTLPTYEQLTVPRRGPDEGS
KCNQ2 pot conf: confirmation of rat KCNQ2 potassium channel potentiators | shares compounds with KCNQ2 pot | CHO-KCNQ2 cells, FluxOR thallium flux fluorescence | potentiation, less the hit threshold, % at 10 µM | 68% of 1,200 active | AID 2287;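 active = fluorescence ratio rising 3 SD or more over the vehicle control mean in both replicates, plus primary screen hit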;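 note: peak minus minimum thallium fluorescence divided by baseline after K/Tl stimulus; 0% = vehicle mean plus 3 SD and 100% = vehicle minus unstimulated blank difference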
Kir2-1 sel: mouse Kir2.1 off-target activity of KCNQ2 potentiators | activity over 3SD threshold, % at 10 µM | HEK293 Kir2.1, FluxOR thallium flux fluorescence | AID 2345 | shares compounds with KCNQ2 pot | 2% of 1,200 active;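 active = fluorescence ratio rise of at least 3 SD above the vehicle-control mean, seen in both replicates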;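 note: 0% = vehicle mean plus 3 SD and 100% = vehicle minus no-stimulus blank window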
KCNQ2 W236L MoA: potentiates the retigabine-insensitive rat KCNQ2 W236L mutant channel | shares compounds with KCNQ2 pot | CHO KCNQ2-W236L, automated patch clamp current | current increase over 3SD of negative controls (%), hits give high values, % at 25 µM | 10% of 940 active;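 active = current increase at least 3 SD of the untreated controls above them in both duplicate recordings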
Active calls of the source: *; i = inactive; . = not tested or not shown.

SMILES | KCNQ2 block | KCNQ2 pot | Kir21 conf inh | HEK293 ctr | others
C=CCn1c(SC/C=C/c2ccccc2)nnc1-c1sc(N)nc1C | i | . | 60%* | i
Cc1ccc(C(=O)COC(=O)c2cc(=O)[nH]c3ccccc23)cc1C | i | . | . | .
OCCN1CCN(C2CCC(c3ccc(F)cc3)c3ccc(F)cc32)CC1 (stereo unspecified) | i | . | . | .
COC(=O)c1c(NC(=O)CCNCc2ccco2)sc2c1CCC2 | i | 0.39 | 18%* | i
CCOC(=O)C1CC(c2ccccc2)=NNC1=O (stereo unspecified) | i | . | . | .
O=C(O)c1cc(NN=Nc2ccc(Br)cc2)cc([N+](=O)[O-])c1 | i | 7.4* | i | i | CHO-K1 Tl ctr=-2;KCNQ1 pot spec=33*;KCNQ2 pot conf=16*;Kir2-1 sel=-38;KCNQ2 W236L MoA=i
CCc1ccc(C(=O)C[n+]2cccc3cc(OC)ccc32)cc1 | i | . | . | .
C/C(=N\NC(N)=S)c1ccccc1 | i | . | . | .
CCCNCc1cc(Br)ccc1OCC(=O)NCCc1ccccc1 | i | 0.72 | . | .
Cc1ccc(S(=O)(=O)N2CCN(Cc3ccco3)CC2)cc1C | i | . | . | .
CC(NC(=O)CC1CCCCC1)c1ccccc1 (stereo unspecified) | i | 5.3* | i | i | CHO-K1 Tl ctr=-1;KCNQ1 pot spec=-18;KCNQ2 pot conf=7.1*;Kir2-1 sel=-40;KCNQ2 W236L MoA=i
CC(=O)NCCOC(=O)c1nn(Cc2ccccc2)c(=O)c2ccccc12 | i | 0.2 | . | .
COc1cc(CNC(C)c2ccccc2)cc(Cl)c1OCC(=O)Nc1ccccc1 (stereo unspecified) | i | . | 60%* | i
O=S(=O)(Nc1ccccc1N1CCOCC1)c1ccc(F)c(Cl)c1 | i | . | 46%* | i
COc1cccc(N2CCc3c(C)nc4ccc(Cl)cc4c32)c1 | i | . | 20%* | i
CC1CCCN(C(=O)CCc2nnc(-c3ccc4c(c3)OCO4)o2)C1 (stereo unspecified) | i | . | . | .
OC(CNCc1ccccc1Cl)C(F)(F)F (stereo unspecified) | i | . | . | .
CC(=O)c1ccc(NC(=O)C(C)OC(=O)c2cccc(-n3cnnn3)c2)cc1 (stereo unspecified) | i | 0.27 | . | .
O=C(C1COc2ccccc2O1)N1CCN(c2ccccc2F)CC1 (stereo unspecified) | i | . | . | .
COc1ccc(CNC(=O)CN2C(=O)COc3ccc(S(=O)(=O)N4CCCCC4)cc32)cc1 | i | . | . | .
O=C1c2ccccc2NC(c2ccc(Br)s2)N1O (stereo unspecified) | i | 7.8* | i | 288%* | CHO-K1 Tl ctr=1.4*;KCNQ1 pot spec=27*;KCNQ2 pot conf=22*;Kir2-1 sel=-38;KCNQ2 W236L MoA=i
Cc1ccc(OCC(=O)N2N=C(C(F)(F)F)CC2(O)C(C)(C)C)cc1C (stereo unspecified) | i | . | . | .
COc1ccc2[nH]cc(CCNC(=O)COc3cc(C)cc4oc(=O)cc(C)c34)c2c1 | i | . | . | .
COc1ccccc1C(=O)N(CCN(C)C)c1nc2cc(C)cc(C)c2s1 | i | . | . | .
CCc1ccc(NC(=S)NCc2ccccc2)cc1 | i | 0.74 | . | .
CSc1cccc(NC(=O)CC2Oc3ccccc3NC2=O)c1 (stereo unspecified) | i | 1 | . | .
COc1cc(CNCCO)cc(Br)c1OCc1ccccc1Cl | i | . | . | .
